# The source made the active and inactive calls. The rule behind the calls is not given here.
# Molecular target: Estrogen receptor (Homo sapiens) (UniProt P03372)
# Experiment: displacement of fluorescent estrogen from ERalpha – cell-based, Cos7 ERalpha-GFP, flow cytometry, primary screen (AID 1211);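 note: 0% = DMSO vehicle wells and 100% = no E2-Alexa633 signal left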
# Conditions: fluorescent ligand competition, at 10 µM, stronger effect = higher value
# Chain of Estrogen receptor (Homo sapiens) (P03372 whole entry, looked up): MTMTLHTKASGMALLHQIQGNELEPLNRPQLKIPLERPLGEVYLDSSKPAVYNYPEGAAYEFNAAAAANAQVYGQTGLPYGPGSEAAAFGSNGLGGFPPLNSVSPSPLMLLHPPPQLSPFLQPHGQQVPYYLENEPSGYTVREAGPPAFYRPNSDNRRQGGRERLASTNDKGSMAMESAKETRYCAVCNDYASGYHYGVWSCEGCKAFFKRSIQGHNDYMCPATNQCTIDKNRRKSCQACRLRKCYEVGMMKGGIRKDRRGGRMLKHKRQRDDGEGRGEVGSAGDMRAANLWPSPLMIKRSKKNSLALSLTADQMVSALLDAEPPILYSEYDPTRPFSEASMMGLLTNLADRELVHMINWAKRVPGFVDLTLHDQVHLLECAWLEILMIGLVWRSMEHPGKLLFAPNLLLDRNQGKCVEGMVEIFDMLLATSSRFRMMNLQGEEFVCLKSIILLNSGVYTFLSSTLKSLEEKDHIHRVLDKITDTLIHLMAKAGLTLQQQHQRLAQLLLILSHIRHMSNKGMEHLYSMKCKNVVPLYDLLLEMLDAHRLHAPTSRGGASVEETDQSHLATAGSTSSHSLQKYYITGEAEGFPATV
row,SMILES,inhibition of ligand binding
1,COc1ccc(-c2nc(C(N)=O)c3[nH]c(=O)n(-c4cccc(Cl)c4)c3n2)cc1OC,0% (inactive)
2,CCC1=NN2C(=N)/C(=C\c3ccc(SCc4ccco4)o3)C(=O)N=C2S1,22% (inactive)
3,O=C(Nc1cccc(-c2cn3cccnc3n2)c1)c1ccc2c(c1)OCO2,22% (inactive)
4,Clc1ccc2nc(-c3ccccn3)c(Nc3ccc4c(c3)OCO4)n2c1,42% (inactive)
5,Cc1[nH]c2ccc(-c3nnc(SCC(=O)c4ccccc4F)o3)cc2c1C,43% (inactive)
6,Cc1ccc2[nH]c(=O)c(-c3nc4ccccn4c3NCc3ccco3)cc2c1,23% (inactive)
7,CCCCCc1nnc(NC(=O)Cc2cccs2)s1,26% (inactive)
8,COC(=O)c1cc(-c2c(C)oc3cc(O)ccc3c2=O)c(C)o1,32% (inactive)
9,Cn1ccnc1SCC(=O)Nc1ccc2nc(SCC(=O)NC3CC3)sc2c1,30% (active)
10,CC(C)c1ccc2c(c1)[C@H]1OCC[C@H]1[C@@H](c1cccs1)N2,0% (inactive)
11,Oc1ccccc1C1=Nc2ccccc2N=C(c2cccs2)C1,1% (inactive)
12,COc1ccc(-c2ccc(=O)[nH]n2)cc1,22% (inactive)
13,COC(=O)c1ccccc1NC(=O)c1noc2c1CCC2,25% (inactive)
14,O=C(NCc1ccco1)c1cc2cc3ccc(Cl)cc3nc2o1,49% (inactive)
15,Cc1ccc(NC(=O)CN2C(=O)S/C(=C/c3ccc(-c4cc(C(=O)O)ccc4C)o3)C2=O)cc1C,50% (inactive)
16,O=c1[nH]c(N/N=C/c2ccc(O)cc2)nc2ccccc12,23% (inactive)
17,O=C(Oc1ccc(-c2cnc3ccccc3n2)cc1)c1ccc(Br)o1,58% (inactive)
18,CCN1CCc2nc(NC(=O)Cc3ccc4c(c3)OCCO4)sc2C1,36% (inactive)
19,O=C(NCc1ccco1)c1cc2ccc(O)cc2oc1=O,5% (inactive)
20,Cc1cc2n(c1)CCn1c(C)ccc1-2,26% (inactive)
21,O=C1NCCCC2c3cc(O)c4ccccc4c3OC12N1CCCCC1 (stereo not drawn),25% (inactive)

# Same assay, conditions: fluorescent ligand competition, binding inhibition, at 0.1 µM, stronger effect = higher value
row,SMILES,inhibition of ligand binding
1,Cc1nn(-c2ccccc2)c(C)c1NC(=O)Cc1cccs1,35%
2,COc1ccc(N2Cc3cccc(C(=O)O)c3C2=O)cc1,44%
3,CCCSC1=N/C(=C\C=C\c2ccco2)C(=O)S1,31%
4,Cc1c(N=Cc2ccc(O)c(Br)c2)cccc1[N+](=O)[O-],23%
5,CC(=O)Nc1ccc2[nH]c(C)cc(=O)c2c1,19%
6,Nc1ccc(-n2cnc3cc([N+](=O)[O-])ccc32)cc1,66%
7,NS(=O)(=O)c1ccc2c(c1)C1C=CCC1C(C1CC=CCC1)N2 (stereo not drawn),17%
8,C=CCn1c(COc2cccc(C)c2)nnc1SCC(=O)NC(=O)NCc1ccco1,31%
9,O=C(Nc1ccc2oc(-c3ccc4ccccc4c3)nc2c1)c1cccs1,51%
10,Cc1ccc(C(=O)CSC2=C(C#N)C(c3ccco3)CC(=O)N2)c(C)c1 (stereo not drawn),53%
11,COc1ccc(NC(=O)C(c2ccccc2)N(C)C(=O)c2ccc(=O)[nH]c2)cc1 (stereo not drawn),86%
12,O=C(O)C1CSC(c2coc3ccccc3c2=O)N1 (stereo not drawn),47%
13,COc1cc(C2CC(=O)c3c(ccc4ccccc34)N2)ccc1O (stereo not drawn),12%
14,COc1cc2c(cc1OC)C(Cc1ccc(O)cc1)N(C)CC2 (stereo not drawn),16%
15,O=C(Oc1ccc2c(c1)OCO2)c1cc2c(s1)CCC2,27%
16,Cc1ccc(-n2c(SCC(=O)NNC(=S)Nc3ccccc3)nc3ccccc3c2=O)cc1,44%
17,COc1ccc(-c2cn3c(C)c(C(=O)Nc4ccncc4)sc3n2)cc1,3%
18,COc1ccc(-c2nc(C(N)=O)c3[nH]c(=O)n(-c4cccc(Cl)c4)c3n2)cc1OC,6%
19,CCC1=NN2C(=N)/C(=C\c3ccc(SCc4ccco4)o3)C(=O)N=C2S1,10%
20,O=C(Nc1cccc(-c2cn3cccnc3n2)c1)c1ccc2c(c1)OCO2,10%
21,Clc1ccc2nc(-c3ccccn3)c(Nc3ccc4c(c3)OCO4)n2c1,9%
22,Cc1[nH]c2ccc(-c3nnc(SCC(=O)c4ccccc4F)o3)cc2c1C,4%
23,Cc1ccc2[nH]c(=O)c(-c3nc4ccccn4c3NCc3ccco3)cc2c1,16%
24,CCCCCc1nnc(NC(=O)Cc2cccs2)s1,8%
25,COC(=O)c1cc(-c2c(C)oc3cc(O)ccc3c2=O)c(C)o1,50%
26,Cn1ccnc1SCC(=O)Nc1ccc2nc(SCC(=O)NC3CC3)sc2c1,78%
27,CC(C)c1ccc2c(c1)[C@H]1OCC[C@H]1[C@@H](c1cccs1)N2,20%

# Source: PubChem BioAssay AID1211 (NMMLSC, 2008)
